Results: publication PMC8384837, “Expanding the binding specificity for RNA recognition by a PUF domain”

These sequences were tested against PUM1 PUF domain R4-SPG (Homo sapiens, UniProt Q14671 828-1176, N971S;H972P;Q975G) (assay: yeast three-hybrid, YBZ-1, SC-Leu-His + 0.5 mM 3-AT, 4 days). Conditions: tags: N-Gal4 AD-HA kept; label: inside an RPR1-promoter hybrid RNA with tandem MS2 sites; ssRNA.
Procedure, shortened: (§1)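 Repeat regions from input (SC-Leu) and selection (SC-Leu-His + 0.5 mM 3-AT) plates were PCR-amplified and Illumina-sequenced after four days of growth. The cells were strain YBZ-1 with a LexA–MS2 coat fusion and a HIS3 reporter, co-expressing Pumilio-1 PUF domain libraries and matching RNA elements from a centromeric plasmid. The interaction score is the log change in variant frequency from input to selection, taken in log2 with a pseudocount of 1 for absent variants.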

Sequence of PUM1 PUF domain R4-SPG (Q14671 828-1176 N971S/H972P/Q975G): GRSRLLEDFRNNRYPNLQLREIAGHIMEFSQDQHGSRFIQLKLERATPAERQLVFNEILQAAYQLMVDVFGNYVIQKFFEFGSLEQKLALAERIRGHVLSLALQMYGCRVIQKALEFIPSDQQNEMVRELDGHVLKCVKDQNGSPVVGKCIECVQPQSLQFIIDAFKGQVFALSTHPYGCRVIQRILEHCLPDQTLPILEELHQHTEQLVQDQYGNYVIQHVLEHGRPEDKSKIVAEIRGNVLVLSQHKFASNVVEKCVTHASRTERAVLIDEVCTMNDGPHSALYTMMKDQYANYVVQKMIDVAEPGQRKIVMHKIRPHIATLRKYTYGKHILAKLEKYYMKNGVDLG

Question: “GGCUAGAACUAGUGGAUCCCCCGGCGCCCGGCGGCUCGAGCCCGGGUAAGUGUAUAUAGUCUGCAUGCCGCCGGGCGCCAUGCCUGCAGGUCGACUCUAGAAAACAUG” was tested. Which binding signal did it give?
Answer: 3.58 log2 enrichment (interaction score)

Question: “GGCUAGAACUAGUGGAUCCCCCGGCGCCCGGCGGCUCGAGCCCGGGUAAGUGUACAUAGUCUGCAUGCCGCCGGGCGCCAUGCCUGCAGGUCGACUCUAGAAAACAUG” was tested. Which binding signal did it give?
Answer: 2.11 log2 enrichment (interaction score)

Question: “GGCUAGAACUAGUGGAUCCCCCGGCGCCCGGCGGCUCGAGCCCGGGUAAGUGUAAAUAGUCUGCAUGCCGCCGGGCGCCAUGCCUGCAGGUCGACUCUAGAAAACAUG” was tested. Which binding signal did it give?
Answer: 4.58 log2 enrichment (interaction score)

What follows are sequences tested against PUM1 PUF domain R3-EWA (Homo sapiens, UniProt Q14671 828-1176, C935E;R936W;Q939A) in the same assay as above. Conditions: tags: N-Gal4 AD-HA kept; label: inside an RPR1-promoter hybrid RNA with tandem MS2 sites; ssRNA.
Sequence of PUM1 PUF domain R3-EWA (Q14671 828-1176 C935E/R936W/Q939A): as the sequence (Q14671 828-1176 N971S/H972P/Q975G) above, with C108E, R109W, Q112A, S144N, P145H, G148Q counted along it
Procedure, shortened: as §1

Question: Which binding signal does the source give for “GGCUAGAACUAGUGGAUCCCCCGGCGCCCGGCGGCUCGAGCCCGGGUAAGUGUAAGUAGUCUGCAUGCCGCCGGGCGCCAUGCCUGCAGGUCGACUCUAGAAAACAUG” here?
Answer: 4.37 log2 enrichment (interaction score)

Question: “GGCUAGAACUAGUGGAUCCCCCGGCGCCCGGCGGCUCGAGCCCGGGUAAGUGUAAAUAGUCUGCAUGCCGCCGGGCGCCAUGCCUGCAGGUCGACUCUAGAAAACAUG” was tested. Which binding signal did it give?
Answer: 4.04 log2 enrichment (interaction score)

Question: “GGCUAGAACUAGUGGAUCCCCCGGCGCCCGGCGGCUCGAGCCCGGGUAAGUGUAAUUAGUCUGCAUGCCGCCGGGCGCCAUGCCUGCAGGUCGACUCUAGAAAACAUG” was tested. Which binding signal did it give?
Answer: 4.15 log2 enrichment (interaction score)
